In PubChem BioAssay AID1159580 (chemical genetic matrix, 2015):
The campaign covered roughly 5,500 compounds. About 2,000 (36%) were called active. Inconclusive results (about 18%) are left out. No stated cut-off is given here; in the data, active means normalized growth mostly below about 0.91 (no sharp cut-off); inconclusive means no clear call, values can overlap the other calls; inactive means mostly above about 0.92. The list shows a part of the results.

Assay: chemical genetic growth profiling, strain panel (AID 1159580);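 further: tested at 20 µM; growth read once vehicle control cultures reached saturation at 30 °C; 1 = growth at the plate median or of vehicle wells; lower values mean less growth of the strain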
Conditions: growth OD

Measured: normalized growth

OC(CCN1CCCC1)(c1ccccc1)C1CCCCC1 (centres undefined)
inactive: S. cerevisiae deletion strains, locus YJR043C, strain POL32, hits give low values 1.01 | S. cerevisiae deletion strains, locus YJR066W, strain TOR1, hits give low values 0.973 | S. cerevisiae deletion strains, locus YKL009W, strain mrt4, hits give low values 0.977 | S. cerevisiae deletion strains, locus YKL068W, hits give low values 0.985 | S. cerevisiae deletion strains, locus YKL085W, strain MDH1 (second series), hits give low values 0.977 | S. cerevisiae deletion strains, locus YKL085W, strain MDH1, hits give low values 0.977 | S. cerevisiae deletion strains, locus YKL160W, strain elf1, hits give low values 0.975 | S. cerevisiae deletion strains, locus YKL190W, strain CNB1, hits give low values 0.996 | S. cerevisiae deletion strains, locus YKR001C, strain vps1, hits give low values 0.985 | S. cerevisiae deletion strains, locus YKR026C, strain gcn3, hits give low values 0.986 | S. cerevisiae deletion strains, locus YKR091W, strain srl3, hits give low values 0.992 | S. cerevisiae deletion strains, locus YLL001W, strain dnm1, hits give low values 0.956 | S. cerevisiae deletion strains, locus YLL026W, hits give low values 0.974 | S. cerevisiae deletion strains, locus YLL041C, strain sdh2, hits give low values 0.988 | S. cerevisiae deletion strains, locus YLR027C, strain aat2, hits give low values 0.969 | S. cerevisiae deletion strains, locus YLR039C, strain RIC1, hits give low values 1.05 | S. cerevisiae deletion strains, locus YLR058C, strain SHM2, hits give low values 0.994 | S. cerevisiae deletion strains, locus YLR102C, strain apc9, hits give low values 0.972 | S. cerevisiae deletion strains, locus YLR113W, strain HOG1, hits give low values 1 | S. cerevisiae deletion strains, locus YLR221C, strain rsa3, hits give low values 0.995 | S. cerevisiae deletion strains, locus YLR258W, strain gsy2, hits give low values 1 | S. cerevisiae deletion strains, locus YLR262C, strain YPT6 (second series), hits give low values 0.998 | S. cerevisiae deletion strains, locus YLR262C, strain YPT6, hits give low values 1.07 | S. cerevisiae deletion strains, locus YLR268W, strain sec22, hits give low values 0.946 | S. cerevisiae deletion strains, locus YLR320W, strain mms22, hits give low values 0.968 | S. cerevisiae deletion strains, locus YLR330W, strain CHS5, hits give low values 0.992 | S. cerevisiae deletion strains, locus YLR342W, strain FKS1 (second series), hits give low values 0.992 | S. cerevisiae deletion strains, locus YLR342W, strain FKS1, hits give low values 0.963 | S. cerevisiae deletion strains, locus YLR357W, strain rsc2, hits give low values 0.973 | S. cerevisiae deletion strains, locus YLR370C, strain arc18, hits give low values 0.972 | S. cerevisiae deletion strains, locus YLR371W, strain rom2, hits give low values 0.958 | S. cerevisiae deletion strains, locus YLR384C, strain iki3, hits give low values 0.969 | S. cerevisiae deletion strains, locus YLR418C, strain cdc73, hits give low values 0.957 | S. cerevisiae deletion strains, locus YML016C, strain PPZ1, hits give low values 0.991 | S. cerevisiae deletion strains, locus YML032C, strain rad52, hits give low values 0.97 | S. cerevisiae deletion strains, locus YML120C, strain ndi1, hits give low values 0.972 | S. cerevisiae deletion strains, locus YML124C, strain tub3, hits give low values 0.983 | S. cerevisiae deletion strains, locus YMR058W, strain fet3, hits give low values 0.981 | S. cerevisiae deletion strains, locus YMR078C, strain ctf18, hits give low values 0.966 | S. cerevisiae deletion strains, locus YMR125W, strain sto1, hits give low values 1 | S. cerevisiae deletion strains, locus YMR129W, hits give low values 0.99 | S. cerevisiae deletion strains, locus YMR205C, strain PFK2, hits give low values 0.985 | S. cerevisiae deletion strains, locus YMR223W, strain ubp8, hits give low values 0.999 | S. cerevisiae deletion strains, locus YMR231W, strain pep5, hits give low values 1 | S. cerevisiae deletion strains, locus YMR263W, strain SAP30, hits give low values 1 | S. cerevisiae deletion strains, locus YMR307W, strain GAS1, hits give low values 0.991 | S. cerevisiae deletion strains, locus YNL067W, strain RPL9B, hits give low values 0.998 | S. cerevisiae deletion strains, locus YNL071W, strain lat1, hits give low values 1.01 | S. cerevisiae deletion strains, locus YNL128W, strain TEP1, hits give low values 0.982 | S. cerevisiae deletion strains, locus YNL183C, strain NPR1, hits give low values 0.989 | S. cerevisiae deletion strains, locus YNL209W, strain ssb2, hits give low values 0.993 | S. cerevisiae deletion strains, locus YNL233W, strain BNI4, hits give low values 1.01 | S. cerevisiae deletion strains, locus YNL248C, strain rpa49, hits give low values 1.01 | S. cerevisiae deletion strains, locus YNL250W, strain rad50, hits give low values 0.967 | S. cerevisiae deletion strains, locus YNL271C, strain bni1, hits give low values 0.987 | S. cerevisiae deletion strains, locus YNL298W, strain CLA4, hits give low values 0.97 | S. cerevisiae deletion strains, locus YNL307C, strain MCK1, hits give low values 0.976 | S. cerevisiae deletion strains, locus YNL322C, strain KRE1 (second series), hits give low values 0.981 | S. cerevisiae deletion strains, locus YNR049C, strain mso1, hits give low values 0.998 | S. cerevisiae deletion strains, locus YNR052C, strain pop2, hits give low values 0.98 | S. cerevisiae deletion strains, locus YOL006C, strain TOP1, hits give low values 1.02 | S. cerevisiae deletion strains, locus YOL012C, strain htz1 0.758 | S. cerevisiae deletion strains, locus YOL147C, strain pex11, hits give low values 0.975 | S. cerevisiae deletion strains, locus YOR001W, strain rrp6, hits give low values 0.965 | S. cerevisiae deletion strains, locus YOR061W, strain CKA2, hits give low values 0.987 | S. cerevisiae deletion strains, locus YOR069W, strain VPS5, hits give low values 0.989 | S. cerevisiae deletion strains, locus YOR070C, strain gyp1, hits give low values 1 | S. cerevisiae deletion strains, locus YOR080W, strain dia2, hits give low values 0.983 | S. cerevisiae deletion strains, locus YOR083W, strain WHI5, hits give low values 0.956 | S. cerevisiae deletion strains, locus YOR106W, strain vam3, hits give low values 0.979 | S. cerevisiae deletion strains, locus YOR136W, strain idh2, hits give low values 0.982 | S. cerevisiae deletion strains, locus YOR144C, strain elg1, hits give low values 0.979 | S. cerevisiae deletion strains, locus YOR184W, strain ser1, hits give low values 0.985 | S. cerevisiae deletion strains, locus YOR231W, strain MKK1, hits give low values 0.963 | S. cerevisiae deletion strains, locus YOR265W, strain rbl2, hits give low values 0.988 | S. cerevisiae deletion strains, locus YOR270C, strain vph1, hits give low values 0.965 | S. cerevisiae deletion strains, locus YOR290C, strain snf2, hits give low values 1.01 | S. cerevisiae deletion strains, locus YOR316C, strain cot1, hits give low values 0.97 | S. cerevisiae deletion strains, locus YPL051W, strain arl3, hits give low values 0.987 | S. cerevisiae deletion strains, locus YPL078C, strain atp4, hits give low values 0.945 | S. cerevisiae deletion strains, locus YPL106C, strain sse1, hits give low values 1 | S. cerevisiae deletion strains, locus YPL240C, strain hsp82, hits give low values 0.978 | S. cerevisiae deletion strains, locus YPL256C, strain CLN2, hits give low values 1.02 | S. cerevisiae deletion strains, locus YPR119W, strain clb2, hits give low values 0.981 | S. cerevisiae deletion strains, locus YPR141C, strain kar3, hits give low values 0.978 | S. cerevisiae deletion strains, locus YPR163C, strain tif3, hits give low values 0.974 | S. cerevisiae deletion strains, locus YPR167C, strain met16, hits give low values 0.978 | S. cerevisiae deletion strains, strain wtn01, hits give low values 0.964 | S. cerevisiae strains, strain wild type, hits give low values 0.996
